Results: PubChem BioAssay (EPA / NIEHS)
Results filed as inconclusive are left out. Active and inactive are the calls of the source. How the source made its calls, unless noted: active means hit-call score of the fitted dose curve at least 0.9, where 1 is the maximum; inactive means score below 0.9.

Experiments:
[1] = ATG_NFI_CIS: Attagene CIS-FACTORIAL HepG2 Assay for human Nuclear Factor I (NFI) (AID 2282989); details: HepG2 cis-regulatory reporter, NFI response element transcription; actives raise or lower the signal
How it was run: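 Multiplexed cis-reporter system in human HepG2 cells reports native TF activity as reporter mRNA induction 24 h post-dose. Fragments labelled with 6-FAM, HpaI-digested and resolved by capillary electrophoresis; activity fitted both directions versus DMSO.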

[2] = target: Myc proto-oncogene protein (Homo sapiens) (UniProt P01106); test: ATG_Myc_CIS: Attagene CIS-FACTORIAL HepG2 Assay for human Myelocytomatosis (Myc) Proto-Oncogene Transcription Factor (AID 2282990); details: HepG2, Attagene cis-reporter transcription factor activity; actives raise or lower the signal
Sequence of Myc proto-oncogene protein (Homo sapiens) (P01106 whole entry, looked up): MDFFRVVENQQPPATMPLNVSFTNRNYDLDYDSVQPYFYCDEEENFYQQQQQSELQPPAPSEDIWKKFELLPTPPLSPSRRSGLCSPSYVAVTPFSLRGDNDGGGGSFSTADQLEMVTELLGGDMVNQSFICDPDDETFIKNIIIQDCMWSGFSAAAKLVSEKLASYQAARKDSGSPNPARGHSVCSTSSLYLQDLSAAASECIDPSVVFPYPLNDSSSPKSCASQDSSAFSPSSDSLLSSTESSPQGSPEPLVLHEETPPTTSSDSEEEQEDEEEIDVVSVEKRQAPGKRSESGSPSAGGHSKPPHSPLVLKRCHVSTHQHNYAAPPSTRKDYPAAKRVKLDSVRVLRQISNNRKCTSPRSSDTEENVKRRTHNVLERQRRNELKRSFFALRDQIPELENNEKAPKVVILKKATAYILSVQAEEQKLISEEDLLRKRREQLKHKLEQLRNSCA
How it was run: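 HepG2 cells transiently transfected with multiple cis-promoter-driven reporter transcription units, so endogenous TF activity is read. After 24 h compound exposure, reporter mRNA was quantified by RT-PCR, 6-FAM labelling, HpaI digestion and capillary electrophoresis; bidirectional fit versus DMSO.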

[3] = ATG_NF_kB_CIS: Attagene CIS-FACTORIAL HepG2 Assay for human Nuclear Factor Kappa B (NF-kB) (AID 2282991); details: HepG2 Attagene cis-factorial NF-kB reporter mRNA; actives raise or lower the signal
How it was run: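 Measures mRNA induction of an NF-kB-responsive cis-element reporter in HepG2 cells transfected with multiple reporter units, sampled 24 h post-dosing; quantified by fluorescence after RT-PCR and capillary electrophoresis, fitted for activation or inhibition against DMSO.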

[4] = ATG_NRF2_ARE_CIS: Attagene CIS-FACTORIAL HepG2 Assay for human Nuclear Factor Erythroid 2 Related Factor 2 (NFR2) response to Antioxidant Response Elements (ARE) (AID 2282992); details: HepG2 Attagene ARE/NRF2 reporter, transcription factor activity; actives raise or lower the signal;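 on AC50: reporter mRNA level measured by RT-PCR and capillary electrophoresis fluorescence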
How it was run: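 Multiplexed reporter mRNA profiling in HepG2 after a 24 h chemical exposure. Curves fitted in both directions relative to DMSO negative control.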

[5] = target: Peroxisome proliferator-activated receptor gamma (Homo sapiens) (UniProt P37231); test: ATG_PPARg_TRANS: Attagene TRANS-FACTORIAL HepG2 Assay for human Peroxisome Proliferator-activated Receptor-gamma (PPARg) (AID 2283007; active means hit-call score of the fitted dose curve at least 0.9, where 1 is the maximum)
Sequence of Peroxisome proliferator-activated receptor gamma (Homo sapiens) (P37231 whole entry, looked up, the tested form may be a part): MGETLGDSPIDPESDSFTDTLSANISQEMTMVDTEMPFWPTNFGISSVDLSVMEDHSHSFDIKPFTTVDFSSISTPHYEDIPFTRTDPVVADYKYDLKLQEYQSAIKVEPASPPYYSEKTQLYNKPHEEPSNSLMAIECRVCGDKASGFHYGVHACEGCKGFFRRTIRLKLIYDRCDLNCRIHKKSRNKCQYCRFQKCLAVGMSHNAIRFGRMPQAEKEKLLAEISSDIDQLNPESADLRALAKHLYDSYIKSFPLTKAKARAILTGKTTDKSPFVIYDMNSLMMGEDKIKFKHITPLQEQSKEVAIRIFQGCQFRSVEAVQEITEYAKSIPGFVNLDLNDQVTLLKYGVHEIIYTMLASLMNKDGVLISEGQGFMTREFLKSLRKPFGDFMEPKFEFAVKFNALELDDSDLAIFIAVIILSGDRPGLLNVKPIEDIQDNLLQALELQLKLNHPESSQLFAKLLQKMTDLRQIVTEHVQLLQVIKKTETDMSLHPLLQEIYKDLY
How it was run: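 Gain-of-signal endpoint relative to DMSO, derived from reporter mRNA levels quantified by RT-PCR and capillary electrophoresis. Cells were HepG2 transiently expressing a chimeric NR-Gal4 construct with GAL4-UAS reporters, exposed to chemicals for 24 h.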

[6] = target: human RAR-related Orphan Receptor beta (RORb), RORB (gene 6096) (UniProt Q92753); test: ATG_RORb_TRANS: Attagene TRANS-FACTORIAL HepG2 Assay for human RAR-related Orphan Receptor beta (RORb) (AID 2283010; active means hit-call score of the fitted dose curve at least 0.9, where 1 is the maximum)
Sequence of human RAR-related Orphan Receptor beta (RORb), RORB (gene 6096) (Q92753 whole entry, looked up, the tested form may be a part): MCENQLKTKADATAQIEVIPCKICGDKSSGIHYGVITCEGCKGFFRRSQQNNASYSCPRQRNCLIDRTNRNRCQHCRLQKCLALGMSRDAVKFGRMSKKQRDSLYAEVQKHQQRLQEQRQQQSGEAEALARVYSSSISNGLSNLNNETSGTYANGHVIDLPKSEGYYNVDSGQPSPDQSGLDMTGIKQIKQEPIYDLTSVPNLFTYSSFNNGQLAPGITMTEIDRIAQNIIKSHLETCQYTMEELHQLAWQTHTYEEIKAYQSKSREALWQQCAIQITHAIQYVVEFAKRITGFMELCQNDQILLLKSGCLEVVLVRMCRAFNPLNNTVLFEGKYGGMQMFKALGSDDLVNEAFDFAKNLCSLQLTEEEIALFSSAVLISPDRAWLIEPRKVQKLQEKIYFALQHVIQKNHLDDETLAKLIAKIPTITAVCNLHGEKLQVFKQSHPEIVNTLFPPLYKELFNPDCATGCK
How it was run: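 HepG2 cells were transiently transfected with multiplexed GAL4-UAS reporter units expressing chimeric nuclear receptor–GAL4 proteins, then dosed for 24 h. Reporter mRNA was quantified by RT-PCR with fluorescent labelling and capillary electrophoresis; gain of signal was fitted relative to DMSO.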

[7] = ATG_Oct_MLP_CIS: Attagene CIS-FACTORIAL HepG2 Assay for human Octamer-Binding Transcription Factor (Oct) (AID 2282993); details: HepG2 Attagene cis-factorial Oct reporter, mRNA; actives raise or lower the signal
How it was run: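 After 24 h compound exposure, transfected HepG2 cells were lysed for total RNA; reporter-specific cDNA was PCR-amplified, fluorescently labelled and sized by capillary electrophoresis. Bidirectional curve fitting used DMSO as baseline.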

[8] = target: Cellular tumor antigen p53 (Homo sapiens) (UniProt P04637); test: ATG_p53_CIS: Attagene CIS-FACTORIAL HepG2 Assay for human p53 Transcription Factor (AID 2282994); details: HepG2 p53 cis-element reporter, Attagene mRNA; actives raise or lower the signal
Sequence of Cellular tumor antigen p53 (Homo sapiens) (P04637 whole entry, looked up): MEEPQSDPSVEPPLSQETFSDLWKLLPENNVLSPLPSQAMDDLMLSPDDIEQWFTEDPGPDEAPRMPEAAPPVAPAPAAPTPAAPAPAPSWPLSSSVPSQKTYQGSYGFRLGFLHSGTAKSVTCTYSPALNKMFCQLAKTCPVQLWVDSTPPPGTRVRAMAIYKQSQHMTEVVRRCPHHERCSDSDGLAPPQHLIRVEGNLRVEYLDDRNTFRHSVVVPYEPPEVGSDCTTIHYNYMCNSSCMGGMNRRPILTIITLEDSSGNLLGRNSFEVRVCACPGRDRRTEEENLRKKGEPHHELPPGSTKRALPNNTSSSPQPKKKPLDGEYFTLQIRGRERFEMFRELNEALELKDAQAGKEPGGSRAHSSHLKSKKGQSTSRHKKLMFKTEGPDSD
How it was run: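 Multiplexed reporter mRNA assay in human HepG2 liver cells; cis-regulated units report endogenous factor activity. Values come from bidirectional curve fitting against DMSO negative control after 24 h treatment.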

[9] = BSK_3C_TissueFactor: BioMAP Diversity Plus: 3C Assay for Tissue Factor Biomarker Activity (AID 2282997); details: BioMAP 3C HUVEC, tissue factor biomarker readout; actives raise or lower the signal
How it was run: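 Primary human umbilical vein endothelial cells in the 3C system were exposed to test chemical for 24 h, then Tissue Factor measured by ELISA. Activity was fitted bidirectionally against DMSO as negative control and baseline.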

[10] = BSK_3C_uPAR: BioMAP Diversity Plus: 3C Assay for Urokinase-type plasminogen activator receptor (uPAR) Biomarker Activity (AID 2282998); details: BioMAP 3C HUVEC, uPAR biomarker ELISA; actives raise or lower the signal
How it was run: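 Values derive from bidirectional curve fitting relative to DMSO, which served as baseline of activity. uPAR was measured by ELISA in human umbilical vein endothelial primary cultures 24 h after compound addition.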

[11] = BSK_3C_VCAM1: BioMAP Diversity Plus: 3C Assay for Vascular cell adhesion molecule 1 (VCAM1) Biomarker Activity (AID 2282999); details: BioMAP 3C HUVEC, VCAM1 ELISA, cytokine-stimulated; actives raise or lower the signal
How it was run: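 Human umbilical vein endothelial cells were dosed with compound for 24 h, after which cell-surface VCAM-1 was quantified by ELISA. Bidirectional curve fitting used DMSO as negative control and activity baseline.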

[12] = BSK_4H_Eotaxin3: BioMAP Diversity Plus: 4H Assay for Eotaxin 3 Biomarker Activity (AID 2283000); details: primary human endothelial cells (HUVEC); actives raise or lower the signal;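 further: CCL26 protein level quantified by ELISA in parallel with SRB cytotoxicity check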
How it was run: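 HUVEC, 24 h post-dose, ELISA for Eotaxin-3/CCL26. Gain or loss of signal fitted bidirectionally vs DMSO baseline.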

[13] = read-out: Intercellular Adhesion Molecule 1 (ICAM1), ICAM1 (gene 3383); test: BSK_3C_ICAM1: BioMAP Diversity Plus: 3C Assay for Intercellular Adhesion Molecule 1 (ICAM1) Biomarker Activity (AID 2283003); details: primary human endothelial cells (HUVEC); actives raise or lower the signal
How it was run: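 Primary human umbilical vein endothelial cells in the BioMAP 3C system were exposed to chemicals for 24 h, then ICAM-1 was quantified by ELISA. Activity was fitted bidirectionally against the DMSO negative control baseline.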

[14] = BSK_3C_Proliferation: Cell Proliferation Assessment in the BioMAP Diversity Plus: 3C Assay (AID 2283006); details: primary human endothelial cells (HUVEC)
How it was run: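 Human umbilical vein endothelial cells were grown sub-confluent and exposed to chemical for 48 h, then fixed with 10% TCA and stained with 0.1% sulforhodamine B; absorbance at 560 nm gave relative cell number, fitted bidirectionally against DMSO baseline.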

[15] = target: human Peroxisome Proliferator-activated Receptor alpha (PPARa), PPARA (gene 5465) (UniProt Q07869); test: ATG_PPARa_TRANS: Attagene TRANS-FACTORIAL HepG2 Assay for human Peroxisome Proliferator-activated Receptor alpha (PPARa) (AID 2283001; active means hit-call score of the fitted dose curve at least 0.9, where 1 is the maximum)
Sequence of human Peroxisome Proliferator-activated Receptor alpha (PPARa), PPARA (gene 5465) (Q07869 whole entry, looked up, the tested form may be a part): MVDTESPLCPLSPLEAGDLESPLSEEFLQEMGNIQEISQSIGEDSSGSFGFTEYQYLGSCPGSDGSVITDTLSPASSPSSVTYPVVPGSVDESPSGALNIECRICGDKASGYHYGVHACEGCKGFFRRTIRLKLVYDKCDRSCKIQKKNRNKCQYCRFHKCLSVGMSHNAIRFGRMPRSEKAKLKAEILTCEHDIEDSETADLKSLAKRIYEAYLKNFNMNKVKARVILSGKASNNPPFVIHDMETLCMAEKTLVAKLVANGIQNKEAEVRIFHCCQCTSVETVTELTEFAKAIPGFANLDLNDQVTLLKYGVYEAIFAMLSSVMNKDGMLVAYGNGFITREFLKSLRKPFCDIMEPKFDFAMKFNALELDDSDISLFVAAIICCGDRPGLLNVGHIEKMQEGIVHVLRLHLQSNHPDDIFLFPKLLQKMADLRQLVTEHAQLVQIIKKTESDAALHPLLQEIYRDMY
How it was run: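 HepG2 cells transiently transfected with multiplexed GAL4-UAS reporter units and chimeric NR-Gal4 constructs were dosed for 24 h. Reporter mRNA was measured by RT-PCR with fluorescent labelling and capillary electrophoresis; gain of signal fitted against DMSO.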

[16] = target: human Peroxisome Proliferator-activated Receptor delta (PPARd), PPARD (gene 5467) (UniProt Q03181); test: ATG_PPARd_TRANS: Attagene TRANS-FACTORIAL HepG2 Assay for human Peroxisome Proliferator-activated Receptor delta (PPARd) (AID 2283002; active means hit-call score of the fitted dose curve at least 0.9, where 1 is the maximum)
Sequence of human Peroxisome Proliferator-activated Receptor delta (PPARd), PPARD (gene 5467) (Q03181 whole entry, looked up, the tested form may be a part): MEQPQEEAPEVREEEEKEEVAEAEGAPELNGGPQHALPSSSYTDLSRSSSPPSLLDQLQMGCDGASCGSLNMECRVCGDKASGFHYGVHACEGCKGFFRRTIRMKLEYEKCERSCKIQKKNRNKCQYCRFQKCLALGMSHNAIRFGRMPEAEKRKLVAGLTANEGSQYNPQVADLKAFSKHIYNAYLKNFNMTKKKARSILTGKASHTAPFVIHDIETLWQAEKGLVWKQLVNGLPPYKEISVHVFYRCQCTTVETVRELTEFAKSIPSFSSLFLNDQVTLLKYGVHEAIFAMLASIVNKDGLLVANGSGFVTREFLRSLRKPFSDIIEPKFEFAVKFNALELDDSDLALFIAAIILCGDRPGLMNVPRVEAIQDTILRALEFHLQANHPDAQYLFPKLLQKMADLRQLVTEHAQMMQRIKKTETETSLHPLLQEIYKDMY
How it was run: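 HepG2 cells transiently transfected with multiplexed GAL4-UAS reporter units and exogenous chimeric NR-Gal4 proteins; 24 h compound exposure. Reporter mRNA measured by RT-PCR, 6-FAM labelling, HpaI digestion and capillary electrophoresis; gain of signal versus DMSO.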

[17] = target: Nuclear receptor subfamily 1 group I member 2 (Homo sapiens) (UniProt O75469); test: ATG_PXR_TRANS: Attagene TRANS-FACTORIAL HepG2 Assay for human Pregnane X Receptor (PXR) (AID 2283008; active means hit-call score of the fitted dose curve at least 0.9, where 1 is the maximum)
Sequence of Nuclear receptor subfamily 1 group I member 2 (Homo sapiens) (O75469 whole entry, looked up, the tested form may be a part): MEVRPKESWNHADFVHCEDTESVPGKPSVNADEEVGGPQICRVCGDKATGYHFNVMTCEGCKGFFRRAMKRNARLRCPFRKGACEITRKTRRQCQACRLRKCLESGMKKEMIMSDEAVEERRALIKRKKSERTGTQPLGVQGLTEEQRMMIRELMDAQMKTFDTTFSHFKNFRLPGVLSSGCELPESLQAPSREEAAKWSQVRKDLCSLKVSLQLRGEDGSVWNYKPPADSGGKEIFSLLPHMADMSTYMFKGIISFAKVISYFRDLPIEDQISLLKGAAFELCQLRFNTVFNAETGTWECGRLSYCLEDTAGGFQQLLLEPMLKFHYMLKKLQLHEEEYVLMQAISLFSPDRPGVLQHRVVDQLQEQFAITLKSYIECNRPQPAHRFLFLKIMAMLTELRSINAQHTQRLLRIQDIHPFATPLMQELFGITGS
How it was run: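 Measures mRNA induction of a GAL4-UAS-driven reporter in human HepG2 cells transiently expressing PXR fused to Gal4, following 24 h treatment. DMSO served as negative control and baseline.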

[18] = target: human Retinoic Acid Receptor beta (RARb), RARB (gene 5915) (UniProt P10826); test: ATG_RARb_TRANS: Attagene TRANS-FACTORIAL HepG2 Assay for human Retinoic Acid Receptor beta (AID 2283004; active means hit-call score of the fitted dose curve at least 0.9, where 1 is the maximum)
Sequence of human Retinoic Acid Receptor beta (RARb), RARB (gene 5915) (P10826 whole entry, looked up, the tested form may be a part): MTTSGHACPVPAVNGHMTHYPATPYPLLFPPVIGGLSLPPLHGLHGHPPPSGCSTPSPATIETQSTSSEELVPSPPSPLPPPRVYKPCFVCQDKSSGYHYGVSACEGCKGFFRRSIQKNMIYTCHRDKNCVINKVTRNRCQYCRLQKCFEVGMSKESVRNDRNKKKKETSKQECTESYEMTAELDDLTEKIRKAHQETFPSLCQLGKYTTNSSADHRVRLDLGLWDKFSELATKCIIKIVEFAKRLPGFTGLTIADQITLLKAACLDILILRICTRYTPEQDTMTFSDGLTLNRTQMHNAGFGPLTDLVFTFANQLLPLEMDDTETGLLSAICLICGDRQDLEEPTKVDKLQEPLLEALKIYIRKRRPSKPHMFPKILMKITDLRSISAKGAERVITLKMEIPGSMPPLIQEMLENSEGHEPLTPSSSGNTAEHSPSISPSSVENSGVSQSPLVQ
How it was run: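 HepG2 cells transiently transfected with multiplexed GAL4-UAS reporter units expressing chimeric NR–Gal4 fusions; 24 h compound exposure. Reporter mRNA quantified by RT-PCR, 6-FAM labelling, HpaI digestion and capillary electrophoresis; gain-of-signal fitted against DMSO baseline.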

[19] = target: Retinoic acid receptor alpha (Homo sapiens) (UniProt P10276); test: ATG_RARa_TRANS: Attagene TRANS-FACTORIAL HepG2 Assay for human Retinoic Acid Receptor alpha (RARa) (AID 2283005; active means hit-call score of the fitted dose curve at least 0.9, where 1 is the maximum)
Sequence of Retinoic acid receptor alpha (Homo sapiens) (P10276 whole entry, looked up, the tested form may be a part): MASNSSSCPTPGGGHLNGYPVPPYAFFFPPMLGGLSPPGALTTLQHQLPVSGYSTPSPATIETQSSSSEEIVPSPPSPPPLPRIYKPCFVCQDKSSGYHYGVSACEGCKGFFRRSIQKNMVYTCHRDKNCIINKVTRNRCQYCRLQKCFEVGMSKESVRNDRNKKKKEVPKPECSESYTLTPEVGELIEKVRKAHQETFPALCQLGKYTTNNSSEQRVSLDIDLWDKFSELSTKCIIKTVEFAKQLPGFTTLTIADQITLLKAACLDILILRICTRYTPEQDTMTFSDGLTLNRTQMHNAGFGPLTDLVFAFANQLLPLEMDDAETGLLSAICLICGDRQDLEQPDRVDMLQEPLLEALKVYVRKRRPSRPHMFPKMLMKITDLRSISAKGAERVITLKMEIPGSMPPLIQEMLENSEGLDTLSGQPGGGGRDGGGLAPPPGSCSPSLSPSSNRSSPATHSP
How it was run: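 HepG2 cells transiently transfected with multiple reporter units expressing chimeric RARα-GAL4 fusion, with GAL4-UAS-driven reporters. After 24 h compound exposure, reporter mRNA induction quantified by RT-PCR and capillary electrophoresis with fluorescent labeling; gain-of-signal fitted relative to DMSO control.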

[20] = target: human Retinoic Acid Receptor gamma (RARg), RARG (gene 5916) (UniProt P13631); test: ATG_RARg_TRANS: Attagene TRANS-FACTORIAL HepG2 Assay for human Retinoic Acid Receptor gamma (RARg) (AID 2283009; active means hit-call score of the fitted dose curve at least 0.9, where 1 is the maximum)
Sequence of human Retinoic Acid Receptor gamma (RARg), RARG (gene 5916) (P13631 whole entry, looked up, the tested form may be a part): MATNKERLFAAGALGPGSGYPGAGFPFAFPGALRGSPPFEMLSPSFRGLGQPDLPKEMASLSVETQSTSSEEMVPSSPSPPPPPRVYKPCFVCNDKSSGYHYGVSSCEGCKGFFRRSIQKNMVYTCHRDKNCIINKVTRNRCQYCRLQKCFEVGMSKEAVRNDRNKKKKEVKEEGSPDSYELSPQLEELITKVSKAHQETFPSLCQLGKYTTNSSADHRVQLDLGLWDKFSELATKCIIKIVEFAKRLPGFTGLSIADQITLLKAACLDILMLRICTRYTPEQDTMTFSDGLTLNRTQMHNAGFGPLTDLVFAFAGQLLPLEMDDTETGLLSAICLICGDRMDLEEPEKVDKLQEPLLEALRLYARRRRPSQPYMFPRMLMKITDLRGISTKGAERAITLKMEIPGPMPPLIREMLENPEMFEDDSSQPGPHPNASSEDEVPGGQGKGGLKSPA
How it was run: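 HepG2 cells transiently transfected with multiplexed reporter units expressing chimeric RARg-GAL4 and GAL4-UAS-driven reporters; 24 h compound exposure. Reporter mRNA quantified by RT-PCR with fluorescent labelling and capillary electrophoresis; gain-of-signal fitted relative to DMSO baseline.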

Compound: N#Cc1nc(Cl)c(Cl)c(Cl)c1Cl
- AC50 [1]: 6.05 µM (active)
- outcome [2]: inactive
- AC50 [3]: 4.63 µM (active)
- AC50 [4]: 0.885 µM (active)
- AC50 [5]: 0.206 µM (active)
- outcome [6]: inactive

Compound: O=C(O)c1cn(-c2ccc(F)cc2)c2cc(N3CCNCC3)c(F)cc2c1=O
- outcome [1]: inactive
- outcome [2]: inactive
- outcome [4]: inactive
- outcome [7]: inactive
- outcome [8]: inactive
- outcome [9]: inactive
- outcome [10]: inactive
- outcome [11]: inactive
- outcome [12]: inactive
- outcome [13]: inactive
- outcome [14]: inactive

Compound: CCCCCCCCCCCCSC
- outcome [1]: inactive
- outcome [2]: inactive
- outcome [4]: inactive
- outcome [7]: inactive
- outcome [8]: inactive
- outcome [15]: inactive
- outcome [16]: inactive
- outcome [17]: inactive

Compound: C=C(C)[C@@H]1CC[C@@H](C)C[C@@H]1O
- outcome [1]: inactive
- outcome [2]: inactive
- outcome [4]: inactive
- outcome [7]: inactive
- outcome [8]: inactive

Compound: CC(C)=CCCC(C)=CCCC(C)=CCO
- outcome [1]: inactive
- outcome [2]: inactive
- AC50 [4]: 18.8 µM (active)
- outcome [7]: inactive
- outcome [8]: inactive
- outcome [15]: inactive
- outcome [18]: inactive
- AC50 [5]: 39.9 µM (active)
- AC50 [17]: 10.2 µM (active)

Compound: Cc1ccc(C(C)C)cc1O
- outcome [1]: inactive
- outcome [2]: inactive
- outcome [3]: inactive
- outcome [4]: inactive
- outcome [15]: inactive
- outcome [17]: inactive
- outcome [6]: inactive

Compound: OC[C@H]1O[C@H](O[C@]2(CCl)O[C@H](CCl)[C@@H](O)[C@@H]2O)[C@H](O)[C@@H](O)[C@H]1Cl
- outcome [1]: inactive
- outcome [2]: inactive
- outcome [4]: inactive
- outcome [7]: inactive
- outcome [8]: inactive
- outcome [9]: inactive
- outcome [10]: inactive
- outcome [11]: inactive
- outcome [12]: inactive
- outcome [15]: inactive
- outcome [13]: inactive
- outcome [14]: inactive
- outcome [17]: inactive

Compound: CC(CC(C)(C)C)CC(C)(C)CC(C)(C)C (stereo unspecified)
- outcome [1]: inactive
- outcome [2]: inactive
- outcome [3]: inactive
- outcome [4]: inactive
- outcome [8]: inactive
- outcome [16]: inactive
- outcome [5]: inactive
- outcome [6]: inactive

Compound: CC(=O)Nc1ccc(C)cc1C
- outcome [1]: inactive
- outcome [2]: inactive
- outcome [3]: inactive
- outcome [4]: inactive
- outcome [8]: inactive
- outcome [16]: inactive
- outcome [17]: inactive
- outcome [6]: inactive

Compound: CC(C)=CCCC(C)CC=O (stereo unspecified)
- outcome [1]: inactive
- outcome [2]: inactive
- outcome [4]: inactive
- outcome [7]: inactive
- outcome [8]: inactive
- outcome [15]: inactive
- outcome [5]: inactive
- outcome [17]: inactive
- outcome [6]: inactive

Compound: CCCCCC(CO)CCC (stereo unspecified)
- outcome [1]: inactive
- outcome [2]: inactive
- outcome [4]: inactive
- outcome [7]: inactive
- outcome [8]: inactive
- outcome [15]: inactive
- outcome [16]: inactive
- outcome [18]: inactive
- outcome [19]: inactive
- outcome [20]: inactive
- outcome [6]: inactive

Compound: O=C[C@@H](O)[C@H](O)[C@H](O)CO
- outcome [1]: inactive
- outcome [2]: inactive
- outcome [4]: inactive
- outcome [7]: inactive
- outcome [8]: inactive
- outcome [15]: inactive
- outcome [16]: inactive
- outcome [5]: inactive
- outcome [20]: inactive
- outcome [6]: inactive

Compound: O=C(Cl)c1cccc(C(=O)Cl)c1
- outcome [1]: inactive
- outcome [2]: inactive
- outcome [4]: inactive
- outcome [7]: inactive
- outcome [8]: inactive
- outcome [15]: inactive
